As a reminder, the inhibition is the drop in the measured response relative to a control, in per cent.

Experimental findings from PubChem BioAssay AID651636 (Sanford-Burnham Center for Chemical Genomics, 2012) are described below.

“And” between values parts separate entries of the source, which are not always exact repeats. Equal entries are not always repeated. About 3,000 (0.83%) of roughly 360,000 compounds were called active. No stated cut-off is given here; in the data, active means inhibition above about 38%; inactive means the rest. For the sample, actives were picked, then their nearest neighbours and some compounds at random.

The target in the test is G-protein coupled receptor 183 (Homo sapiens) (UniProt P32249). The test is described as follows: blockers of oxysterol-driven EBI2 arrestin signaling – cell-based, luminescence, 7a,25-OHC stimulation, uHTS, primary screen (AID 651636).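 Further: enzyme fragment complementation signal reports receptor beta-arrestin coupling in cells; 0% = agonist plus DMSO wells and 100% = wells without agonist.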 The conditions noted are these: EBI2 beta-arrestin recruitment, 7a,25-OHC stimulated, at 5 µM, stronger effect = higher value.
Chain of G-protein coupled receptor 183 (Homo sapiens) (P32249 whole entry, looked up, the tested form may be a part): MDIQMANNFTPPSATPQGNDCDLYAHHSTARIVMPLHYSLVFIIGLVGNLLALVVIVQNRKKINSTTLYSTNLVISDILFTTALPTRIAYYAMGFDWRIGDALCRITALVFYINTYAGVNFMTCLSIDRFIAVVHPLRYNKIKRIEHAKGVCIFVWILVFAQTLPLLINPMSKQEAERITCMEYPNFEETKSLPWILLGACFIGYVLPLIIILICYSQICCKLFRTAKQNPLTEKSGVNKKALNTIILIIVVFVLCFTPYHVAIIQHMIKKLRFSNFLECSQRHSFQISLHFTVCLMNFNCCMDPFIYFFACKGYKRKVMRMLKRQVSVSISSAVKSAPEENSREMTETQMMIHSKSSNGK
For the compound `CCCCCN1CC(O)=C(c2nc(-c3ccc(Cl)cc3)cs2)C1=N`, the inhibition was -3.67% (inactive).
With `COc1ccc(Nc2ncc(C(=O)N3CCN(c4ccccc4OC)CC3)c3ccccc23)cc1`, the inhibition was -13.1% (inactive).
For `O=C(NCc1ccc(F)cc1)c1cc(C2CCCCN2C(=O)C2CCCCC2)on1` (configuration not stated), the inhibition was 13.6% (inactive).
The figure for `O=C(NCCS(=O)(=O)N1CCN(c2ccccc2)CC1)c1cc(=O)c2ccccc2o1` is 5.68% (inactive).
Take `O=C(Nc1ncc2c(n1)-c1ccccc1OC2)c1ccc(Cl)cc1`: the inhibition is 9.5% (inactive).
As for `Cc1ccccc1N1CC(C(=O)Nc2ccc(S(=O)(=O)N3CCCC3)cc2)CC1=O` (configuration not stated), the inhibition was 7.48% (inactive).
Take `O=C(c1cc2ccccc2o1)N1CCN(Cc2ccccc2)CC1`: the inhibition is 65.2% (active).
Next, `COc1ccc(-c2nnn(Cc3nc(N)nc(N4CCCCC4)n3)n2)cc1`: 5.05% (inactive).
Next, `CC(C)NC(=O)NNc1c(Cl)cncc1Cl`: 1.07% (inactive); `CCOc1cccc(OCCCOc2cccc3cccnc23)c1`: 4.1% (inactive); `CCN1CCN(C(=O)N(Cc2ccc(Cl)cc2)S(=O)(=O)c2ccc(C)cc2)CC1`: -6.18% (inactive).
Next, `CC(=O)c1ccc(NC(=O)CCc2nnc3ccc(NCc4ccco4)nn23)cc1`: -2.75% (inactive); `Cc1cc(OCCOc2cccc3cccnc23)c(C)cc1Cl`: 46.6% (active); `COc1ccc([N+](=O)[O-])cc1NC(=O)CC1SC(=Nc2cccc(C)c2C)N(/N=C(\C)c2ccc(C)cc2)C1=O` (configuration not stated): 3.23% (inactive).
For the compound `CCOc1ccc(/C=C/C(=O)N(CC)CC(=O)NCc2cccs2)cc1OC`, the inhibition was 2.03% (inactive).
In the case of `O=C(NNC(=S)Nc1ccc(F)cc1)[C@H]1C[C@@H]1c1ccccc1`, the inhibition was -13.1% (inactive).
Turning to `CCOC(=O)N1CCN(C(=O)CSc2nc(C)nc3c2c(=O)n(C)c(=O)n3C)CC1`, the inhibition was -7.04% (inactive).
For `CCOc1nc(-c2ccc(OC)cc2)ccc1-c1noc(-c2cc(OC)c(OC)c(OC)c2)n1`, the inhibition is 49.3% (active).
Regarding `CCc1nn(CCCC(=O)NC(C)c2ccccc2)c(=O)c2cc3occc3n12` (configuration not stated), the inhibition was -11% (inactive).
In the case of `COC(=O)c1ccc(/C=N/N2C(C)CCCC2C)cc1` (configuration not stated), the inhibition was -2.67% (inactive).
On to `COc1ccccc1N1CCN(C(=O)c2cc(-c3ccc(Br)cc3)on2)CC1`, for which the inhibition was 50% (active).
Consider `COc1ccc(S(=O)(=O)N2CCCCC2)cc1NC(=O)c1cc([N+](=O)[O-])ccc1N1CCOCC1`, for which the inhibition was 15.7% (inactive).
Next, `CC(C)C(=O)N1CCN(CCN=CC2=C(O)CC(c3ccco3)CC2=O)CC1` (configuration not stated): -2.69% (inactive) and -8.63% (inactive); `Cc1oc2nc(SCC(=O)NCc3cccnc3)nc(N)c2c1C`: -8.34% (inactive); `COc1ccc(OCC(=O)N2CCN(C(=O)c3cccs3)CC2)cc1`: 49.9% (active).
As for `O=C(c1cc2ccccc2o1)N1CCN(c2cccc(C(F)(F)F)c2)CC1`, the inhibition is 36.7% (inactive).
`Cc1c(NC(=O)C(C)OC(=O)c2cc3c4ccccc4n(C)c3s2)c(=O)n(-c2ccccc2)n1C` (configuration not stated): the inhibition was -12.7% (inactive).
For the compound `O=C(Cc1ccccc1)N1CCN(S(=O)(=O)c2ccc([N+](=O)[O-])cc2)CC1`, the inhibition was -5.46% (inactive).
In the case of `N#CC1=C(SCc2ccc(C#N)cc2)N=C(N)C(c2nc(-c3ccccc3)cs2)C12CCCCC2` (configuration not stated), the inhibition is 15.1% (inactive).
Next, `CN(C)C(=O)c1cccc(-c2cnc3c(NC=O)cc(-c4ccc(F)cc4)cn23)c1`: 8.37% (inactive); `COc1ccc(-n2cc(-c3ccccc3)c3c(=S)nc[nH]c32)cc1`: 14.3% (inactive).
In the case of `CN1C[C@@H](CO)O[C@@H](n2cnc3c(N4CCN(CCO)CC4)ncnc32)C1`, the inhibition was 5.76% (inactive).
Next, `O=C(NNC(=O)c1cnccc1C(F)(F)F)c1ccc(Cl)cc1`: -6.52% (inactive); `O=C(CCNS(=O)(=O)c1ccccc1)NCCSc1ccc(Br)cc1`: 51.2% (active).
With `CCN(CC)S(=O)(=O)c1ccc(Cl)c(C(=O)NC(C)C(c2cccs2)N2CCCC2)c1` (configuration not stated), the inhibition was -5.7% (inactive).
`Cc1cccc(N=C2NC(=O)/C(=C/c3cn(C)c4ccccc34)S2)c1`: the inhibition is 45% (active).
Take `CCc1ccccc1NC(=S)Nc1cc(OC)c(NC(=O)C(C)C)cc1OC`: the inhibition was -4.78% (inactive).
Consider `O=C(/C=C/c1ccc(Cl)cc1)N1CCN(c2ccccc2[N+](=O)[O-])CC1`, for which the inhibition was 93.1% (active).
As for `COc1cc(NC(=O)COC(=O)CSc2ccc3ccccc3c2)c(C)cc1[N+](=O)[O-]`, the inhibition is -6.04% (inactive).
Turning to `FC(F)(F)c1cccc(-c2nc3ccccc3n2C(c2ccccc2)c2nc3ccccc3[nH]2)c1` (configuration not stated), the inhibition is 8.62% (inactive).
With `CC[n+]1c(C)n(-c2ccccc2)c2ccc(NC(C)=O)cc21`, the inhibition was 3.98% (inactive).
The figure for `CC(=O)c1cc(-c2ccccc2)n(CCC(=O)NC2CCCCCC2)c1C` is -14.6% (inactive); for `O=C(c1cc2ccccc2o1)N1CCN(S(=O)(=O)c2ccc(Cl)s2)CC1` it is 91.3% (active); for `Cc1cccc(NS(=O)(=O)c2ccc(C)c(C(=O)NCc3cccnc3)c2)c1` it is -2.61% (inactive).
As to `Cc1ccc(C(=O)NCC(=O)OCC(=O)NC2CCCCCCC2)cc1`, the inhibition was -2.06% (inactive).
`CC(NC(=S)NC1CCCCC1)C(c1ccccc1)N1CCOCC1` (configuration not stated): the inhibition was -1.91% (inactive).
Regarding `CCc1nc2c(OCc3ccc(Cl)cc3Cl)cccn2c1N(C)C(=O)C(C)C`, the inhibition was 36.4% (inactive).
Take `CCN(CCCNC(=O)CSc1cc(=O)n(C)c2cc(Cl)ccc12)Cc1ccccc1`: the inhibition was 8.14% (inactive).
Regarding `CCOc1ccc(CCN2C(=O)C(=O)N([C@@H](CC(C)C)CN3CCC[C@H]3CN3C(=O)C(=O)NC[C@@H]3Cc3ccccc3)C[C@@H]2CC(C)C)cc1`, the inhibition is -13.2% (inactive).
`COc1ccccc1N1CCN(C(=O)c2cc(=O)c3cc(C)ccc3o2)CC1`: the inhibition was 93.3% (active).
As for `Cc1ccc(C(=O)O)cc1S(=O)(=O)NCC1CCCO1` (configuration not stated), the inhibition was -0.989% (inactive).
Next, `COc1ccc([C@H]2CC(=O)C=C(/C=C/c3ccc(Cl)cc3)C2)cc1`: 44.1% (active); `COc1ccc(/C=C(/NC(=O)c2ccccc2)C(=O)Nc2cccc(C(=O)O)c2)cc1`: -12.6% (inactive); `Cc1nc(-c2ccc(Cl)cc2)sc1C(=O)CBr`: 10.7% (inactive).
The figure for `CN1CCN(c2ccccc2NC(=O)COc2ccc(C3CCCCC3)cc2)CC1` is 22.8% (inactive); for `CC1(C)NC(=O)N(CC(=O)Nc2ccc(-c3ccccc3)cc2)C1=O` it is -7.07% (inactive).
For the compound `CO/N=C(/CS(=O)(=O)c1ccc(Br)cc1)c1ccc(OC)cc1`, the inhibition was 2.11% (inactive).
